Consider 24 molecules from PubChem BioAssay (NCI).

The panel holds about 83,000 compounds, 20% with a hit somewhere; the sample as a whole holds those more often.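 A percent growth of 40 corresponds to 60% growth inhibition; 0 means no net growth; -100 means all cells died. Active threshold: below 10.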 A number with no mark means an inactive call. Activity calls are given as the source filed them.

Among the test systems are T-47D breast; BT-549 breast; SW-620 colon; HCT-116 colon; HCC-2998 colon; KM12 colon; MCF7 breast.
Experiment in all cases: NCI-60 one-dose screen, 48 h (100 = growth as untreated, 0 = no growth, -100 = all killed)
What all share (settings): 10 µM unless noted

Consider `CCCCCCn1c(-c2ccc(C(=O)O/N=C(\N)c3ccc4c(c3)OCO4)cc2)nc(-c2ccccc2)c1-c1ccccc1`, for which the growth was -11.9% (active) with T-47D breast; 43.5% in the assay on BT-549 breast; 37.8% in the assay with SW-620 colon; 2.68% (active) with HCT-116 colon; 44% in the assay on HCC-2998 colon; 31.8% in the assay on KM12 colon.

Take `CCc1cccc2c1S/C(=C/c1ccc(Cl)cc1)C2=O`: the growth is 68.2% in the assay with T-47D breast; 112% in the assay on BT-549 breast; 94.5% in the assay with SW-620 colon; 52.1% with MCF7 breast; 91.8% in the assay with HCT-116 colon; 110% with HCC-2998 colon. Also, the growth in the assay on KM12 colon is 98.2%.

For `CCCCn1c(-c2ccc(C(=O)O/N=C(\N)c3ccc(OC)cc3)cc2)nc(-c2ccccc2)c1-c1ccccc1`, the growth was -31.8% (active) in the assay with T-47D breast; 11.7% in the assay with BT-549 breast; 5.52% (active) in the assay with SW-620 colon; -24.7% (active) in the assay on MCF7 breast; -33.6% (active) in the assay on HCT-116 colon; 1.5% (active) with HCC-2998 colon. For the same molecule, the growth in the assay with KM12 colon is 9.02% (active).

Consider `Cc1ccc(C(CC(=O)O)c2c(C)[nH][nH]c2=O)cc1` (stereo not given), for which the growth in the assay on T-47D breast was 86.6%; in the assay with BT-549 breast it was 103%; in the assay with SW-620 colon, 108%; in the assay on MCF7 breast, 100%; in the assay on HCT-116 colon, 107%; in the assay on HCC-2998 colon it was 108%. The growth with KM12 colon is 101%.

Consider `CCOC(=O)C1=C(N)Oc2c(sc3c(C)cccc23)C1c1ccc(F)cc1` (stereo not given), for which the growth is 28% in the assay on T-47D breast; 18.1% with BT-549 breast; 22.4% with SW-620 colon; 7.39% (active) with MCF7 breast; 9.01% (active) in the assay with HCT-116 colon; 9.22% (active) with KM12 colon.

For the molecule `CCC(=O)Nc1ccc(-c2nc(-c3cccc(OC)c3)c(-c3ccnc(Br)c3)[nH]2)cc1`, the growth in the assay with T-47D breast is 28.4%; with BT-549 breast, 77.4%; with SW-620 colon, 80.4%; in the assay with HCT-116 colon, 63.7%; in the assay on HCC-2998 colon, 69%; in the assay on KM12 colon, 43.2%.

Regarding `CCOC(=O)c1sc2ncc(-c3ccc(OC)cc3)n2c1C`, the growth was 93.6% with T-47D breast; 102% with BT-549 breast; 94.1% in the assay on SW-620 colon; 89.9% in the assay with MCF7 breast; 92.4% in the assay on HCT-116 colon; 105% in the assay with HCC-2998 colon. Moreover, the growth with KM12 colon is 101%.

In the case of `O=C(CCN1C(=O)/C(=C/c2ccc(O)cc2)SC1=S)Nc1ccccc1`, the growth with T-47D breast was 104%; in the assay on BT-549 breast, 93.1%; in the assay with SW-620 colon, 102%; in the assay with MCF7 breast it was 96.6%; in the assay on HCT-116 colon, 98.2%; with HCC-2998 colon, 111%. In addition, the growth in the assay on KM12 colon was 99.1%.

`CCOc1cccc(NC2=C(Br)C(=O)C(C)=C(C)C2=O)c1`: the growth in the assay on T-47D breast is -35.3% (active); in the assay with BT-549 breast, 96.4%; with SW-620 colon, 105%; in the assay with MCF7 breast, 18.4%; in the assay with HCT-116 colon it was 52%; in the assay with HCC-2998 colon, 119%. In addition, the growth with KM12 colon is 106%.

`CCCCCCn1c(-c2ccc(C(=O)O/N=C(\N)c3ccc4ccccc4c3)cc2)nc(-c2ccccc2)c1-c1ccccc1`: the growth was 28.9% in the assay on T-47D breast; 79.6% in the assay on BT-549 breast; 71.8% in the assay with SW-620 colon; 37.9% in the assay with MCF7 breast; 40.5% in the assay on HCT-116 colon; 93.8% in the assay with HCC-2998 colon. Further, the growth with KM12 colon is 68.6%.

With `CCc1cccc2c3c(sc12)C(c1ccc(Cl)cc1)C(C#N)=C(N)O3` (stereo not given), the growth with T-47D breast is 27.8%; in the assay on BT-549 breast, 50.8%; with SW-620 colon, 33.4%; in the assay with MCF7 breast it was 10.3%; in the assay on HCT-116 colon, 17.9%; with HCC-2998 colon, 17.5%. The growth in the assay on KM12 colon is 18.5%.

Consider `Cc1cccc2c3c(sc12)C(c1ccc(Cl)cc1)C(C#N)=C(/N=C/c1ccc(Cl)cc1)O3` (stereo not given), for which the growth in the assay with T-47D breast was 51%; with BT-549 breast it was 22.7%; in the assay with MCF7 breast, 9.92% (active); in the assay with HCT-116 colon, 13.4%; with HCC-2998 colon it was 16.2%; in the assay with KM12 colon it was 9.86% (active).

In the case of `Cc1c(C(=O)NCCCc2ccccc2)sc2ncc(-c3ccc(Br)cc3)n12`, the growth was 103% in the assay on T-47D breast; 110% in the assay on BT-549 breast; 105% in the assay on SW-620 colon; 94.3% in the assay on MCF7 breast; 104% in the assay with HCT-116 colon; 110% in the assay on HCC-2998 colon. The growth in the assay on KM12 colon is 100%.

In the case of `Cc1cccc2c3c(sc12)C(c1ccc(F)cc1)C(C#N)=C(N)O3` (stereo not given), the growth in the assay with T-47D breast was 66.1%; in the assay on BT-549 breast it was -0.876% (active); in the assay on SW-620 colon it was 21.3%; in the assay on MCF7 breast it was 8.42% (active); in the assay on HCT-116 colon it was 7.07% (active); with KM12 colon, 2.86% (active).

On to `O=C(Nc1ccc(-c2nc(-c3cccc(OCCN4CCOCC4)c3)c(-c3ccnc(Br)c3)[nH]2)cc1)c1ccccc1`, for which the growth was 27.6% in the assay on T-47D breast; 45% with BT-549 breast; 2.49% (active) in the assay with SW-620 colon; -46% (active) in the assay on MCF7 breast; 10% (active) in the assay on HCT-116 colon; 11.3% in the assay on HCC-2998 colon. In addition, in the assay on KM12 colon, the growth is 0.737% (active).

For the molecule `CCn1cnc2c1c(=O)[nH]c(=O)n2CC1CCC(CNS(=O)(=O)c2ccc(OC3CCOCC3)c(F)c2)CC1` (stereo not given), the growth with T-47D breast was 19.9%; with BT-549 breast it was 72.7%; with SW-620 colon it was 65.1%; in the assay with MCF7 breast it was 26.7%; in the assay with HCT-116 colon, 49.2%; in the assay on HCC-2998 colon it was 63.9%. Also, the growth in the assay with KM12 colon was 59.9%.

`O=C1/C(=C/c2ccccc2[N+](=O)[O-])Oc2ccc(O)c(O)c21`: the growth in the assay on T-47D breast is 39.8%; with BT-549 breast it was 52.9%; with SW-620 colon, 28.5%; in the assay on MCF7 breast, 21.2%; with HCT-116 colon, 21.6%; with HCC-2998 colon it was 57.9%. In the assay on KM12 colon, the growth was 37.5%.

Turning to `CCOC(=O)c1sc2ncc(-c3ccc(C)cc3)n2c1C`, the growth was 89% with T-47D breast; 107% in the assay with BT-549 breast; 93.4% in the assay on SW-620 colon; 86.7% in the assay on MCF7 breast; 93% in the assay on HCT-116 colon; 93.3% in the assay on HCC-2998 colon. Further, the growth in the assay on KM12 colon is 86.6%.

On to `O=S(=O)(Nc1ccc(-c2nc(-c3cccc(OCCN4CCOCC4)c3)c(-c3ccnc(Br)c3)[nH]2)cc1)c1ccccc1`, for which the growth with T-47D breast is 26.6%; with BT-549 breast, 54.3%; in the assay on SW-620 colon, 43.5%; in the assay with HCT-116 colon, 23.6%; in the assay with HCC-2998 colon, 19.1%; with KM12 colon, 8.86% (active).

Turning to `CCOC(=O)C1=C(N)Oc2c(sc3c(CC)cccc23)C1c1ccc(F)cc1` (stereo not given), the growth in the assay with T-47D breast is 26.8%; in the assay on BT-549 breast, 73.6%; in the assay on SW-620 colon, 22.3%; in the assay on HCT-116 colon, 25.5%; with HCC-2998 colon, 61.4%; in the assay with KM12 colon it was 24%.

As for `Cc1ccc(NC2=C(Cl)C(=O)c3nc(C)ccc3C2=O)cc1`, the growth in the assay with T-47D breast is -47.5% (active); in the assay on BT-549 breast it was 44.9%; with MCF7 breast, -66.1% (active); in the assay with HCT-116 colon it was -39.5% (active); in the assay on HCC-2998 colon, 4.99% (active); in the assay with KM12 colon, 36.6%.

On to `COc1ccc(-c2cc(-c3ccc(Cl)cc3)c(C#N)c(=O)n2CCCCCC(=O)Nc2ccccc2N)cc1`, for which the growth in the assay on T-47D breast was 18.6%; with BT-549 breast, 58.4%; in the assay on SW-620 colon, 42.4%; in the assay on MCF7 breast it was 31%; in the assay on HCT-116 colon, 22.5%; with HCC-2998 colon, 82.8%. Moreover, the growth with KM12 colon was 40.4%.

In the case of `O=C(CCN1C(=O)/C(=C/c2ccc(O)cc2)SC1=S)Nc1ccc(Cl)cc1`, the growth in the assay on T-47D breast is 102%; in the assay with BT-549 breast, 99.8%; with SW-620 colon it was 101%; in the assay on MCF7 breast it was 89%; in the assay on HCT-116 colon, 92.2%; with HCC-2998 colon, 115%. In addition, the growth in the assay with KM12 colon is 97.7%.

As to `CCc1cccc2c3c(sc12)C(c1ccc(F)cc1)C(C#N)=C(N)O3` (stereo not given), the growth in the assay on T-47D breast is 42.1%; in the assay on BT-549 breast, 19.7%; in the assay on SW-620 colon, 30.3%; in the assay on MCF7 breast, 16.1%; in the assay with HCT-116 colon it was 17.7%; with HCC-2998 colon it was 15.4%. The growth in the assay with KM12 colon was 25.1%.
